Screening results deposited in PubChem BioAssay by National Center for Advancing Translational Sciences (NCATS).
POLH inh = blocks human DNA polymerase eta activity; recombinant Pol eta, fluorescent DNA replication assay; hit rate 1.2% among 390,000; AID 588591; Potency, µM (doses to about 114 µM), without a hit: at the top dose activity change, negative = inhibition, actives largely listed as inhibitors; Q9Y253; also: % is scaled to controls: 0 for no effect and ±100 for the full control effect
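Fluorescent replication assay: 50 nM final substrate added after a 15 min room-temperature compound preincubation with 10 nM enzyme. Signal taken at 0 min and again at 10 min.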
WRN helicase inh = WRN helicase (human) inhibition; Potency, µM (doses to about 114 µM), for the others: at the highest dose activity change, negative = inhibition, hits mostly inhibitors; AID 651768; hit rate 0.46% among 360,000; Q14191; WRN helicase unwinding, fluorescent forked duplex, kinetic; also: % is scaled to controls: 0 for no effect and ±100 for the full control effect; nearly all actives have a fitted effect of over 55% in size
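WRN at 20 nM final was preincubated with compound for 15 min at room temperature; reaction started with 100 nM forked duplex oligonucleotide carrying fluorophore and quencher plus 2 mM ATP (final). Unwinding followed kinetically by red fluorescence (ex 525/em 598 nm).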
POLK inh = DNA polymerase kappa (human) inhibition; Q9UBT6; purified Pol kappa, fluorescent DNA synthesis assay, 10 min; Potency, µM (series often up to 107 µM), for inactives: at the highest dose activity, negative = inhibition, most hits filed as inhibitors; hit rate 0.53% among 400,000; also: % is scaled to controls: 0 for no effect and ±100 for the full control effect
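Kinetic fluorescence readout at 0 and 10 min followed reaction start with substrate at 50 nM final. Beforehand, enzyme (10 nM Pol kappa) stood 15 min with compound at room temperature; buffer-only wells were negative controls.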
L3MBTL1 inh = blocks human L3MBTL1 | AID 485360 | AlphaScreen L3MBTL1–H3K9me1 peptide binding | Q9Y468 | hit rate 0.66% among 230,000 | Potency, µM (series often up to 57.1 µM), for inactives: at the highest dose activity, negative = inhibition, hits mostly inhibitors; also: % is scaled to controls: 0 for no effect and ±100 for the full control effect; nearly all actives have a fitted effect of over 60% in size
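AlphaScreen assay: L3MBTL1 (50 nM final) was preincubated 30 min at room temperature with biotinylated H3(1-15)K9me1 peptide (75 nM final), then 30 min with library compounds; streptavidin donor and nickel chelate acceptor beads (10 ug/mL final) added, 30 min dark.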
POLI inh = DNA polymerase iota (human) inhibition | Pol iota fluorescent replication assay, 10 min | hit rate 1% among 390,000 | Potency, µM (doses to about 115 µM), inactives show at the highest dose activity, negative = inhibition, hits mostly inhibitors | Q9UNA4
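Fluorescent replication assay read twice, at 0 min and 10 min after adding 50 nM (final) substrate. Enzyme (10 nM) and compounds were first incubated 15 min at room temperature; enzyme-free buffer wells were negative controls.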
POLB inh = inhibitors of human DNA polymerase beta; Pol beta primer extension/strand displacement, fluorescence kinetic; P06746; hit rate 1.3% among 340,000; Potency, µM (highest dose often 114 µM), for inactives: at the highest dose activity change, negative = inhibition, hits mostly inhibitors; also: % is scaled to controls: 0 for no effect and ±100 for the full control effect
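Human Pol beta at 10 nM; strand-displacement substrate 50 nM final. Compound exposure 15 min at room temperature before start, reaction 10 min at room temperature.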
TbPGK inh = TbPGK inhibition, hit validation. TbPGK coupled GAPDH assay, Kinase-Glo luminescence. hit rate 79% among 500. shares compounds with POLK inh. AID 686980. Potency, µM (top dose mostly 57.5 µM), inactives show at the top dose activity change, negative = inhibition, hits mostly inhibitors; also: % is scaled to controls: 0 for no effect and ±100 for the full control effect; nearly all actives have a fitted effect of over 65% in size
Target sequence (P07378 whole entry, looked up): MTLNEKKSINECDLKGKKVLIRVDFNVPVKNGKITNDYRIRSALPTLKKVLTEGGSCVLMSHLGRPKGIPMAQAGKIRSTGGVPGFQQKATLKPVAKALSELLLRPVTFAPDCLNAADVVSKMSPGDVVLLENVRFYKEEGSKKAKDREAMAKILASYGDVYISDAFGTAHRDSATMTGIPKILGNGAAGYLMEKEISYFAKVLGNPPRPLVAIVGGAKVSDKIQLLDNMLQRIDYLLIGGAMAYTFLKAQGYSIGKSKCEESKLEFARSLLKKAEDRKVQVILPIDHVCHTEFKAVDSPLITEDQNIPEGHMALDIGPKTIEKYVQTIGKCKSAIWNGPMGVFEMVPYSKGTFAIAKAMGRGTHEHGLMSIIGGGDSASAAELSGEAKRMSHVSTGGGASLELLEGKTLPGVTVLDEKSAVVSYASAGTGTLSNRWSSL
POLI cherry-pick = Human Pol iota inhibitor confirmatory assay. shares compounds with POLK inh. Pol iota primer extension, TAMRA/BHQ fluorescence. Potency, µM, most hits filed as inhibitors. hit rate 77% among 1,500. AID 720496
Starred values were filed as active, the others as inactive; ? = inconclusive; . = no result shown; ! = not active in a repeat; [ ] = another dose, or the depositor's remark. Rows were chosen to be rich in hits. Some 2.5% of all compounds tested hit in one or more screens of this group. Calls follow the shape of the dose curve; as a rule, active = well fitted curve in the direction sought with a large enough effect; inconclusive = small, poorly fitted or top-dose-only effect, or another doubt; inactive = no such curve, though single readings can be large; an effect the other way counts as inactive or inconclusive. Potency is read from the fitted curve at half-maximal effect.

SMILES	POLH inh	WRN helicase inh	POLK inh	L3MBTL1 inh	POLI inh	POLB inh	TbPGK inh	POLI cherry-pick
CN(C)c1ccc(/C=C/c2ccc3c4ccccc4ccc3[n+]2-c2ccccc2)cc1	22.4µM*	12.6µM*	44.7µM*!	?	20µM*	11.2µM*	29.1µM*	.
N/C(=N\OC(=O)c1ccccc1)c1ccccn1	-19.1%	2.6%	-1.1%	-6.6%	8.7%	20.5%	10.3µM*	.
Cc1ccc(NC(=O)CCNS(=O)(=O)c2ccc3[nH]c(=O)oc3c2)c(C)c1	-6.8%	-5.4%	-21.4%	.	-19.7%	?	.	.
Cc1nc(SC(C)C(=O)Nc2cccc(C(F)(F)F)c2)c2c(C)c(C(=O)O)sc2n1 (stereo not given)	?	?	?	.	7.2%	?	.	33.6*
Cc1occc1-c1nnc(SCC(=O)NC2CCCC2)n1C	-14.0%	-1.0%[57.1 µM]	4.0%	.	14.7%	0.4%	.	.
CC1=CC2=NC(=O)/C(=C\c3ccc(-c4cccc(Cl)c4)o3)C(=N)N2O1	5.62µM*	-26.5%	-9.8%	0.9%	?	?	.	?
Cc1cc(NS(=O)(=O)c2ccc(Nc3nc(-c4ccc(C)c(C)c4)cs3)cc2)no1	?	?	-5.4%	-11.8%	-15.3%	?	.	.
Cc1ccc(-c2nc(NCCCO)c3ccccc3n2)cc1	-17.3%	12.2%	-3.1%	.	1.6%	11.0%	.	.
CN(c1ccccc1C(=O)Nc1ccc(F)c(F)c1)S(C)(=O)=O	-15.0%	0.3%	-15.3%	6.2%	37.8%	2.8%	.	.
FC(F)(F)c1cc(-c2ccco2)nc(NCc2cccs2)n1	?	-24.5%	-9.9%	9.8%	8.1%	1.0%	.	.
COCCN1C(=O)N(c2cccc(C)c2)C(=O)C1CC(=O)Nc1ccc(F)cc1 (stereo not given)	5.6%	-0.9%	-6.8%	.	10.0%	10.7%	.	.
COc1ccc2noc3c2c1C(=O)c1ccccc1-3	?	?	?	.	?	.	.	?
O=C(Nc1ccc(NC(=O)c2ccco2)c(Cl)c1)c1ccc2c(c1)OCCO2	?	?	?	.	?	?	.	?
CC1=C/C(=C(/c2cc(C)c(O)c(Br)c2)c2ccccc2S(=O)(=O)O)C=C(Br)C1=O	35.5µM*	?	?	.	?	-26.7%	18.3µM*	.
C#Cc1ccc(C(=O)NCc2ccc(N3CCCC3=O)cc2)cc1	15.8µM*	-13.2%[11.6 µM]	?	-34.6%	?	17.8µM*	.	42.3*
BrC(=C\c1ccccc1)/C=N/Nc1ccc2nncn2n1	50.1µM*	-13.4%[11.6 µM]	-22.8%	.	?	?	.	33.6*
CN(C)c1ccc(NC(=O)Cn2c(SCc3ccc(F)cc3)nc3ccncc32)cc1	3.9%	.	-19.8%	.	-9.0%	-0.9%	.	.
O=C(CCc1c[nH]c2ccccc12)N/N=C/c1ccc2c(c1)OCO2	1.6%	-9.2%	-13.6%	3.4%	127.0%	?	.	.
O=C(Cn1ncc(Cl)c(Cl)c1=O)Nc1ccc2c(c1)OCO2	?	-6.9%[11.6 µM]	-4.3%	4.2%	?	.	.	.
Cc1ccc(C(=O)O/N=C(\N)c2ccccn2)cc1	-7.7%	1.5%	-9.0%	.	29.8%	-1.7%	6.51µM*	.
C/C(=N/OC(=O)c1ccc(C)cc1)c1cccs1	-2.1%	7.8%	-11.2%	10.9%	10.1%	-11.6%	10.3µM*	.
CCN(C(=O)CSc1nnc(-c2cc3occc3n2C)n1-c1ccccc1C)c1cccc(C)c1	-16.7%	.	-2.0%	.	12.3%	1.9%	.	.
Cc1ccc(S(=O)(=O)Nc2cc(C(=O)O)ccc2N2CCCCC2)cc1	3.1%	-5.0%	0.6%	-14.1%	-0.4%	-9.1%	.	.
CCOc1ccc(C(=O)O/N=C(\N)c2ccccn2)cc1	-24.2%	-5.6%	-5.6%	-0.5%	45.7%	9.7%	9.19µM*	.
CC(=O)c1ccc(Sc2nnc(C)s2)c([N+](=O)[O-])c1	-18.6%	0.4%	-10.4%	1.7%	8.4%	-9.6%	.	.
SMILES	POLH inh	WRN helicase inh	POLK inh	L3MBTL1 inh	POLI inh	POLB inh	TbPGK inh	POLI cherry-pick
Cc1c(O)ccc2c(CN3CCN(Cc4ccccc4)CC3)cc(=O)oc12	-7.7%	4.0%	7.9%	.	14.3%	-2.3%	.	.
Cc1ccc(O)c(N=Nc2ccccc2)n1	-1.7%[57.1 µM]	-4.3%	6.0%[60.1 µM]	.	-8.8%[58.9 µM]	-12.7%[57.1 µM]	14.6µM*	.
CCOc1ccc(NC(=O)NCCCn2c(C)nc3cc(C)c(C)cc32)cc1	-0.6%	-16.5%	-5.8%	.	-7.3%	-1.4%	.	.
Cc1ccccc1Nc1nn2c(=O)c3ccc(C(=O)NCc4ccccc4)cc3nc2s1	?	.	0.0%[60.1 µM]	.	79.4µM*	12.6µM*	.	?
C#CCOc1c(Cl)cc(/C=N/O)cc1OC	-10.4%	-1.8%	-15.7%	3.3%	6.7%	-0.5%	.	.
COc1ccccc1C(=O)Nc1nc2ccccc2s1	-5.1%	2.1%	14.1%	34.0%[2.29 µM]	?	-27.0%	16.3µM*	.
Cc1ccc(C)c(NC(=O)CSc2ncc(S(=O)(=O)c3ccc(C)c(Cl)c3)c(=O)[nH]2)c1	-7.3%	.	-1.5%[60.1 µM]	.	-4.5%	-12.4%	.	.
COc1ccc(C(=O)O/N=C(\C)c2ccccc2)cc1	-0.8%	-0.4%[57.1 µM]	-11.1%	2.0%	-6.0%	14.0%	8.19µM*	.
Cc1ccc(CNC(=O)c2nnn(CC(=O)Nc3cc(C)cc(C)c3)c2N)cc1	?	-13.9%[11.6 µM]	?	.	39.8µM*	?	.	33.6*
O=C(NCCCC1CCCC1)C1CCC(=O)N(Cc2ccc(Cl)cc2)C1 (stereo not given)	-3.2%	1.3%	-4.5%	.	12.9%	-2.6%	.	.
O=C(Nc1ccc(S(=O)(=O)Nc2ncccn2)cc1)c1cccc(Cl)c1	-17.9%	.	-15.9%[60.1 µM]	.	20.4%	-10.2%	.	.
